# Results from PubChem BioAssay (NCI).
# This is part of a sample that, as a whole, favours compounds with a hit. Of some 83,000 tested, about 20% had one in any assay.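 Plates (96-well) were seeded with cells, treated with compound at one concentration, and incubated for 48 hours before percent growth was determined.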 A number with no mark means an inactive call. Active and inactive are the calls of the source. Rule for the calls: active = growth percent below 10; inactive = the rest.
# Legend:
# Experiment in all cases: NCI-60 one-dose screen, 48 h (100 = growth as untreated, 0 = no growth, -100 = all killed)
# Conditions in all cases: 10 µM unless noted
# [1] = tested on: HCT-15 colon
# [2] = tested on: HT29 colon
# [3] = tested on: SNB-75 CNS
# [4] = tested on: SNB-19 CNS
# [5] = tested on: U251 CNS
# [6] = tested on: PC-3 prostate
# [7] = tested on: SK-MEL-5 melanoma
# [8] = tested on: UACC-62 melanoma
# [9] = tested on: LOX IMVI melanoma
# [10] = tested on: SK-MEL-28 melanoma
# [11] = tested on: SK-MEL-2 melanoma
# [12] = tested on: EKVX NSCLC
# [13] = tested on: SN12C renal
# [14] = tested on: UO-31 renal
# [15] = tested on: TK-10 renal
# [16] = tested on: ACHN renal
# [17] = tested on: CAKI-1 renal
# [18] = tested on: A498 renal
# [19] = tested on: CCRF-CEM leukemia
# [20] = tested on: MOLT-4 leukemia
SMILES,growth [1],growth [2],growth [3],growth [4],growth [5],growth [6] [%],growth [7],growth [8],growth [9],growth [10] [%],growth [11] [%],growth [12] [%],growth [13],growth [14],growth [15],growth [16],growth [17],growth [18],growth [19],growth [20]
CCCCCCCNC(=O)CCCNc1ncnc2c1ncn2-c1cccc(C(C)O)c1 (stereo not given),87.2%,93.7%,104%,96.3%,96.9%,85,85.9%,90.3%,101%,96.2,105,76.4,91.4%,83.6%,97.5%,89.6%,90.2%,123%,18.4%,78.2%
Cn1cc(-c2cc3ncnc(Nc4ccc(CC(=O)Nc5cc(C(C)(C)C)nn5C)cc4)c3s2)cn1,54.8%,50%,56.3%,95.7%,61.2%,43.9,49%,33.5%,33.6%,77.2,22.3,84.6,26.4%,28.8%,56.5%,25.9%,19.3%,-7.97% (active),13.7%,16.7%
CN(C(=O)NCc1cccc(F)c1Cl)[C@H](COC(=O)Nc1cc2ccccc2cn1)CC(O)CO (stereo not given in full),101%,99.4%,-21.4% (active),97.2%,74%,80.8,103%,106%,61.9%,119,113,77.4,86.1%,51.8%,101%,107%,25.8%,54.7%,64.9%,94.9%
O=c1ccc(N=Nc2ccccc2)ccc1Cl,2.07% (active),27.5%,74.5%,81.8%,54.4%,56.2,55.5%,55.7%,-77.1% (active),92.5,77.6,65.9,60%,77%,111%,75.9%,76.1%,191%,31.3%,-1.36% (active)
N#Cc1ccc(NC(=O)c2sc3nc4c(cc3c2N)C(=O)CCC4)cc1,101%,84.9%,113%,102%,106%,107,92.6%,99.3%,112%,106,83,93.6,98.3%,104%,65.9%,108%,93.3%,79.6%,99.8%,115%
O=C(/C=C/c1sc(Cl)nc1Cl)c1ccc(Br)cc1,32.4%,91.2%,95%,90.6%,60.1%,95.5,89.2%,95.3%,5.31% (active),100,96.4,96.5,41.7%,80.2%,92.3%,75.6%,87.1%,92.2%,29.9%,29.9%
FC(F)(F)c1cc(Nc2ccc3c(OCCCN4CCOCC4)cccc3n2)ccc1Cl,-39.8% (active),-22.7% (active),40.8%,35.9%,9.5% (active),33.5,69.5%,55.3%,-37.6% (active),41.9,99.6,48.8,66.9%,51%,76.6%,50.7%,55.9%,67.1%,24.8%,18.3%
CC(=O)Oc1ccccc1C(=O)N=C1[Se]CCCN1C(=O)c1ccccc1OC(C)=O,21.5%,95.5%,-28.9% (active),-55.1% (active),23.4%,19.6,74.8%,73.6%,-64.1% (active),18.5,91.4,75.7,-15.2% (active),-55.8% (active),6.56% (active),20.8%,52.5%,68.6%,22.1%,9.25% (active)
NS(=O)(=O)c1ccc(N=Nc2ccc(-c3nn4cc(-c5ccccc5)nc4s3)cc2)cc1,99.2%,99.1%,86.1%,108%,99.7%,94,101%,101%,96.9%,105,99.4,96.7,108%,89.4%,88.5%,99.8%,85.9%,97.5%,111%,105%
CCOc1c(B(O)O)cccc1-c1nc2ccc3[nH]ncc3c2c2c1CCCC2,48.4%,78.7%,-38.5% (active),85.2%,75.4%,68.3,86.7%,88.1%,37%,96.5,113,47.5,62.7%,29.9%,19.7%,51.1%,-26.9% (active),61.8%,44%,28.8%
CN(C)c1ccc(/C=N\Nc2cc(=O)[nH]c3ccc(Cl)cc23)cc1,99.3%,96%,78.4%,96.9%,99.8%,86.4,98.3%,82.1%,99%,114,91.2,85.7,104%,67.9%,127%,95.2%,90.9%,123%,95.4%,87.1%
COc1cccc(/C=C2\C=C(c3ccccc3)N(Cc3ccccc3)C2=O)c1,38%,82.2%,51.4%,79.6%,56.4%,33.9,34.8%,38%,49.2%,79.9,72.6,39.3,43.6%,41.2%,88.5%,48%,55.1%,16%,62.2%,59.1%
O=c1c2cc(F)ccc2sc2c(N3CCNCC3)nc3ccc(F)cc3c12,-66.4% (active),-41.2% (active),53.9%,57%,-56.2% (active),32,81.5%,0.994% (active),-98.5% (active),27.9,90.5,66.4,54.2%,31.8%,26.6%,-41.6% (active),-96.9% (active),45.5%,-12.1% (active),-36.5% (active)
Cc1oc2nc[nH]c(=O)c2c1C(=O)/C=C/c1ccc(Br)cc1,-27.4% (active),15.3%,-2.44% (active),23.5%,12%,25.5,8.55% (active),13.2%,-90.6% (active),23.9,11.9,19.7,1.76% (active),19.4%,40.9%,1.43% (active),28.4%,23.7%,6.65% (active),8.42% (active)
NCCCNc1nc2ccccc2c2c(=O)c3cccc(F)c3sc12,9.25% (active),-14.1% (active),42.7%,44%,28.5%,48.5,72.9%,75.9%,-96.8% (active),85.1,94.6,60.4,43.4%,16.4%,54.2%,8.21% (active),1.7% (active),29.4%,9.26% (active),-14.7% (active)
